# FAS-TE inh – FAS thioesterase domain inhibitors, primary screen, biochemical, fluorescence intensity, uHTS; Fatty acid synthase (Homo sapiens), P49327; 360,000 tested, 0.67% active; recombinant FAS-TE, OMFH fluorogenic substrate, fluorescence endpoint; inhibition, % at 15 µM;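 active = compounds whose normalised, plate-corrected inhibition of enzyme fluorescence in the single-dose primary screen is 50% or more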;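 also: 0% = DMSO with enzyme and 100% = substrate without enzyme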
# PfG6PD inh – PfG6PD enzyme inhibitors, primary screen, biochemical, fluorescence intensity, uHTS. glucose-6-phosphate dehydrogenase-6-phosphogluconolactonase (Plasmodium falciparum 3D7). PfGluPho enzyme, NADPH resazurin-diaphorase fluorescence. inhibition, % at 20 µM. 350,000 tested, 0.78% active. AID 504690, 2011;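 active = inhibition reaching at least a set limit at 20 µM in the primary screen, cut at about 59% in these data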;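 also: 0% = DMSO wells with substrate and 100% = DMSO wells lacking glucose-6-phosphate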
# Neddylation inh – inhibitors of cullin neddylation, primary screen, biochemical, TR-FRET, uHTS, NAE and Ubc12; NEDD8-conjugating enzyme Ubc12 (Homo sapiens) + NEDD8-activating enzyme E1 regulatory …; calls only at 25 µM; 360,000 tested, 0.58% active; AID 651699, 2012; in the data active = inhibition above about 36%
# KLK7 zymogen act – proKLK7 zymogen activators, primary screen, biochemical, fluorescence intensity; activation, % at 7 µM; purified proKLK7, EDANS-DABCYL substrate fluorescence; 100% is mature enzyme control, 0% vehicle; 370,000 tested, 0.9% active; Kallikrein-7 (Homo sapiens), P49862; AID 652039, 2013;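 active = activation above the mean of all tested compounds plus 3 SD, computed per campaign excluding outliers beyond control limits, cut at about 13% in these data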
# Neddyl inh conf – blockade of NEDD8 conjugation to cullin – biochemical, TR-FRET, single concentration, confirmation; AID 652217, 2013; TR-FRET cullin neddylation biochemical assay; 1,800 tested, 13% active; shares compounds with Neddylation inh; calls only at 25 µM; in the data active = inhibition above about 40%;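 also: neddylation substrate is the cullin 1 ring ligase complex with SKP2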
# * = called active by the depositor; i = inactive; . = not tested or not shown; + = active, no number. This is a sample that favours compounds with a hit; in the whole collection about 2.7% have one here.
SMILES,FAS-TE inh,PfG6PD inh,Neddylation inh,KLK7 zymogen act,Neddyl inh conf
COc1ccc2sc(NC(=O)c3ccco3)nc2c1,-9,15,+,1,i
Cc1c(-c2nc3ccccc3[nH]2)cnn1C,-9,1,i,0,.
COC(=O)[C@@]12C[C@@H](CC(=O)NCc3cccs3)C(=O)N(Cc3ccco3)C1=CCC(C)(C)C2,.,.,i,1,.
COC(=O)c1ccccc1NC(=O)N1CCCC1,-6,2,+,1,i
CCN(CC)CCOC(=O)c1cccc2c1-c1ccccc1C2O (stereo unspecified),-6,-10,+,1,i
Cc1nn(-c2ccccc2)c2sc(C(=O)NC3CCCC3)cc12,.,.,.,-1,.
Cc1cccc(NC(=O)c2cc(-c3ccc(C)s3)nc3ccccc23)n1,19,11,.,-92,.
Cc1c(NC(=O)C2CCCN(S(=O)(=O)c3ccc(Br)s3)C2)c(=O)n(-c2ccccc2)n1C (stereo unspecified),.,.,.,1,.
CCOc1cc(-c2cc(-c3ccc(C)o3)nc(N)c2C#N)ccc1O,16,16,i,3,.
Cc1ccc(S(=O)(=O)/C(C#N)=C/c2c(N3CC(C)OC(C)C3)nc3c(C)cccn3c2=O)cc1 (stereo unspecified),56*,-5,i,0,.
O=C1NC(=O)c2c(NC(=O)C3CCCO3)cccc21 (stereo unspecified),-10,-10,i,-20,.
COc1ccccc1N1C(=O)c2cccc3c(N(C)CCO)ccc(c23)C1=O,-35,18,i,-1,.
COc1ccccc1CNC(=O)CSc1nnc2ccc(-c3cccnc3)nn12,-6,2,i,0,.
CCCN(CCC)S(=O)(=O)c1ccc(C(=O)Nc2cc3oc4ccccc4c3cc2OC)cc1,13,-4,+,0,i
Nc1cc2c(cc1Br)-c1c(C(=O)O)cccc1C2O (stereo unspecified),-5,37,+,10,i
COc1cccc(N(C(=O)c2snc(C(N)=O)c2N)C(C(=O)NCc2ccccc2)c2ccc(O)cc2)c1 (stereo unspecified),11,12,+,-3,+
CCC1C(=O)n2nc(-c3ccccc3)cc2N=C1C (stereo unspecified),-6,10,+,-21,i
Cc1cc(=O)c2c([nH]1)c(C)cc1[nH]c(C)c(C)c12,-37,14,+,-26,.
CCOC(=O)c1nn(-c2ccccc2)c(=O)c2c(N)scc12,0,59,i,2,.
CCOC(=O)N1CCN(C(=O)CSc2ccc3nnc(-c4ccccn4)n3n2)CC1,-2,-6,+,1,i
NC1=NC(=O)/C(=C/c2c(OS(=O)(=O)c3ccc(Cl)cc3)ccc3ccccc23)S1,-7,5,+,0,i
Cc1ccc(-n2c(O)c(/C=N/NC(=O)C3COc4ccccc4O3)c3ccccc3c2=O)cc1 (stereo unspecified),10,-27,+,-2,i
COc1ccc(CN2CCN(CCCc3ccccc3)C(CCO)C2)c(OC)c1 (stereo unspecified),1,-16,i,-1,.
CCN(CC)c1ccc(/C=N/NC(=O)C2CC2)cc1,-6,17,+,5,+
COc1ccc(CNCC#Cc2cccnc2)c(OC)c1,.,.,.,0,.
SMILES,FAS-TE inh,PfG6PD inh,Neddylation inh,KLK7 zymogen act,Neddyl inh conf
COc1cc(NC(=O)c2cccnc2)c(Cl)cc1NC(=O)c1ccccc1,-6,25,+,0,i
CCc1ccc(S(=O)(=O)c2n[nH]n3c2nc(=O)c2ccccc23)cc1,20,-4,+,-2,i
CCN1CCN(C(=O)c2cn(CCOC)c(=O)c3c2c2ccccc2n3C)CC1,-5,-4,+,-6,i
Cc1n[nH]c(C)c1S(=O)(=O)NCCc1ccccc1,.,.,.,0,.
Cc1ccc(C)c(S(=O)(=O)N2CCC(c3nc4c(nnn4Cc4ccc5c(c4)OCCO5)c(=O)[nH]3)CC2)c1,70*,-10,i,0,.
COC1=C[C@H](C(=O)NCc2ccccc2)[C@H](C)[C@@H](c2ccccc2)CC1=O,.,.,.,0,.
O=C(Nc1nnc([C@@H]2C[C@H](O)[C@@H](CO)O2)s1)Nc1ccc(F)cc1F,-8,.,i,0,.
COc1ccc2nc3c(nc2c1)CCCC3,-6,9,+,2,+
Cn1c(=O)c2cc3ccccc3nc2n(C)c1=O,-4,-8,+,1,+
C=CCNC(=O)/C(C#N)=C/c1c(N2CCCCCC2)nc2ccccn2c1=O,0,-2,+,5,i
COC(=O)[C@@]1(Cc2ccc(F)cc2)[C@H]2c3cc(C(=O)N4CCCC4)n(CCF)c3C[C@H]2CN1C(=O)c1ccccc1,8,.,i,1,.
COc1cccc(OC)c1C(=O)NC(=S)NNC(=O)[C@H]1C[C@@H]1c1ccccc1,-6,2,+,0,i
COCCCNc1nc2ccccc2nc1NS(=O)(=O)c1ccc(C)c(C)c1,-3,-23,+,4,.
N#Cc1c(C(F)(F)F)cc(-c2ccccc2)[nH]c1=O,0,10,.,25*,.
COc1ccc(CN(C)C(=O)CCNS(=O)(=O)c2ccccc2)c(OC)c1,-6,7,i,0,.
O=c1c2ccccc2nc2n1CCCN2,-2,15,+,2,.
CCOC(=O)Cn1nc(-c2ccccc2)c2cnc3ccc(C)cc3c21,2,35,+,-1,i
Cc1cc(Cl)ccc1NC(=O)C(=O)N/N=C/c1ccc2c(c1)OCO2,-5,2,+,0,i
CCn1c2ccccc2c2nc3cc(OC)c(OC)cc3nc21,3,15,+,-19,.
Cc1ccccc1/C=C/C(=O)c1ccc([N+](=O)[O-])o1,.,80*,.,0,.
CCOC(=O)c1oc2cc(O)cc(C)c2c1C,-4,7,+,-20,+
N#Cc1ccc(/C=C(\C(=O)C(=O)O)c2ccc3ccccc3n2)cc1,-37,-16,+,0,i

# Screening results: PubChem, several laboratories
